In PubChem BioAssay AID602193 (The Scripps Research Institute Molecular Screening Center, 2012):
The whole screen tested about 1,600 compounds, of which about 410 (26%) were called active. The sample as a whole holds a higher share of actives than the screen did. A number with no mark means an inactive call.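 The calls were made as follows: active = mean inhibition over triplicates above the low-control well mean plus 3 SD, set per campaign (cut at about 13% in these data); inactive = the rest.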

Test: nonselective cAMP signaling inhibitors, parental cells, counter-screen for MC4R biased antagonist project, cell-based, TR-FRET, U2OS, forskolin, triplicate (AID 602193);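 also: signal is single emission at 671 nm which falls as cellular cAMP rises; 0% = forskolin-stimulated wells and 100% = buffer without forskolin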
Conditions: LANCE TR-FRET, at 6.5 µM, hits give high values

| Structure (SMILES) | inhibition |
| --- | --- |
| COc1cccc(N2C(=O)NC(=O)/C(=C\c3ccc([N+](=O)[O-])s3)C2=O)c1 | 0.64% |
| Cc1cccc(N2C(=O)NC(=O)/C(=C\c3cnn(-c4ccccc4)c3)C2=O)c1 | 14.2% (active) |
